# Data published in PubChem BioAssay AID588591 (National Center for Advancing Translational Sciences (NCATS), 2011).
# Where “and” joins values, the source holds several entries; their conditions need not be identical. Identical values can stand only once. Screen size: about 390,000 compounds; about 4,700 (1.2%) were called active. Roughly 4% stayed inconclusive and do not appear here. The call rests on the fitted dose curve; in most records, active means well fitted inhibition curve with a large enough effect; inconclusive means small, poorly fitted or top-dose-only effect, or another doubt; inactive means no such curve, though single readings can be large or run the other way. What follows is part of a selection rich in actives, with near analogues and random picks from the rest. Where a structure was tested more than once in an assay, its records may differ in their call.
# Target: DNA polymerase eta (Homo sapiens) (UniProt Q9Y253)
# Test: qHTS for Inhibitors of Polymerase Eta
# Details: recombinant Pol eta, fluorescent DNA replication assay; series mostly up to 114 µM; activity change, negative = inhibition: at the top concentration
# Summary of the method: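 Pol eta at 10 nM preincubated with compounds 15 min at room temperature; reaction started with fluorescent substrate (50 nM final) and read kinetically at 0 and 10 min.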
# On the % scale 0 is the no-effect control and ±100 the full control effect; potency means the concentration at half of the fitted maximal effect.
# Chain of DNA polymerase eta (Homo sapiens) (Q9Y253 whole entry, looked up): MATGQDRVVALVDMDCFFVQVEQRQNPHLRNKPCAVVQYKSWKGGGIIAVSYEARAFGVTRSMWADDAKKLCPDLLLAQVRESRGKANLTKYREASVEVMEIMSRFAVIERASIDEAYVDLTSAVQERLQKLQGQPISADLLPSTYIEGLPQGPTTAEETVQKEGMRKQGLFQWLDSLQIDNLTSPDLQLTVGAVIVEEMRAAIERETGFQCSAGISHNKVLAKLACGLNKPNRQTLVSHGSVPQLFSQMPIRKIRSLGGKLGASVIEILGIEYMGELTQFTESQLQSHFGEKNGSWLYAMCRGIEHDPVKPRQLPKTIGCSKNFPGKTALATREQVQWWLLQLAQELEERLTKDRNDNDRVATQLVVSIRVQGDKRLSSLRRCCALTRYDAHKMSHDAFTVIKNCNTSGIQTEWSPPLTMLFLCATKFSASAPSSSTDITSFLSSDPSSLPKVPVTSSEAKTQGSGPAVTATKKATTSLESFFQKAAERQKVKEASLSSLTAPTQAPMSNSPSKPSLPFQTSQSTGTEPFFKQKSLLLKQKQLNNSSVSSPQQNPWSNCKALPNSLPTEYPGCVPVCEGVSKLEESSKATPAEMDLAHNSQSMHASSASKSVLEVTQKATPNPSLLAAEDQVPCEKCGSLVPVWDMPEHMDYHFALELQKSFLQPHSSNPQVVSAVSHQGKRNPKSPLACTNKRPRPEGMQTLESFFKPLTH
SMILES,"activity change, negative = inhibition",Potency
O=c1nc2s/c(=C\c3ccco3)c(=O)n2nc1Cc1ccccc1,,17.8 µM (active)
CCc1cc2c(cc(C(=O)OC)n2Cc2nc(-c3ccc(C)cc3)oc2C)s1,6.26% (inactive),
Clc1ccccc1CSc1nncn2c1cc1occc12,-0.969% (inactive),
CCOc1ccccc1NC(=O)CCn1cnnn1,-19.3% (inactive),
CN(C)C(CNC(=O)c1ccc(OCc2cn3ccccc3n2)cc1)c1ccco1 (stereo unspecified),,39.8 µM (active)
Cc1csc2nc(COc3ccc(NC(=O)COc4ccccc4)cc3)cc(=O)n12,-12.8% (inactive),
CS(=O)(=O)C1=NN2C(=N)/C(=C\c3ccc(OCCOc4ccccc4)cc3)C(=O)N=C2S1,,44.7 µM (active)
COc1ccc(-c2ccnc(SCC(=O)N3CCOCC3)n2)cc1,0.998% (inactive),
COc1c(Cl)cc(C(=O)N(Cc2ccccc2F)C2CCS(=O)(=O)C2)cc1Cl (stereo unspecified),-6.43% (inactive),
Cc1c(CC(=O)N2CCN(C(=O)C3COc4ccccc4O3)CC2)c(=O)oc2c(O)c(O)ccc12 (stereo unspecified),,2 µM (active)
COc1ccc(-c2cc3ccc(OCc4nn[nH]n4)cc3oc2=O)cc1,,17.8 µM (active)
Cc1ccc(N(CC(=O)NCc2ccc(Cl)cc2)S(=O)(=O)N(C)C)cc1,-9.02% (inactive),
COc1cccc(NC(=O)c2ccc3nc(CCc4ccccc4)oc3c2)c1,-19.1% (inactive),
NC1CCN(O)C1=O (stereo unspecified),-4.61% [at 57.1 µM] (inactive),
CCC(CC)c1nn2cc(-c3ccccc3)nc2s1,-11.7% (inactive),
CC(Oc1ccc(Br)cc1)C(=O)NCC(c1ccco1)N1CCCCC1 (stereo unspecified),-9.97% (inactive),
CCc1ccccc1NC(=O)Cc1ccc(NC(=O)N2CCCCc3ccccc32)cc1,-14.4% (inactive),
CC(=O)c1cccc(Nc2ccc3cc(S(=O)(=O)N4CCC(C)CC4)ccc3n2)c1,-25.7% (inactive),
CCOc1ccc(C(=O)N2CCN(CCc3ccccn3)CC2)cc1,-6.77% (inactive),
CN(C(=O)CSc1nnc(NC(=O)Nc2ccccc2)s1)c1ccccc1,-5.03% (inactive),
Cc1ccc(Cl)cc1NC(=O)C(C)n1nnc2sc(-c3ccccc3)cc2c1=O (stereo unspecified),-17.2% (inactive),
O=C(NCCc1ccc(Cl)cc1)c1ccc2c(c1)N(Cc1ccc(F)cc1)C(=O)CS2,-21.8% (inactive),
CO/N=C(\C(=O)N[C@@H]1C(=O)N2C(C(=O)O)=C(COC(C)=O)CS[C@H]12)c1csc(N)n1 (stereo in doubt),,inactive and 20 µM (active) and 28.2 µM (active)

SMILES,"activity change, negative = inhibition",Potency
COc1ccc2oc(C(=O)NCC(Cc3ccccc3)N(C)C)c(C)c2c1 (stereo unspecified),-5.61% (inactive),
COc1ccccc1-n1c(C)nc2cc(C(=O)NCc3ccc4c(c3)OCO4)ccc21,-18.8% (inactive),
C=CCn1c(=O)c(C(=O)NCc2ccc3c(c2)OCO3)c(O)c2ccccc21,-4.62% (inactive),
CCN(CC)S(=O)(=O)c1ccc(C(=O)N=c2sc3cccc(OC)c3n2C)cc1,-7.47% (inactive),
CCOc1ccccc1NC(=O)CSc1ncc(S(=O)(=O)c2ccc(C(C)(C)C)cc2)c(=O)[nH]1,,89.1 µM (active)
CC(=O)c1cc(C#N)c(SCC(=O)Nc2nccs2)nc1C,-3.13% (inactive),
CCOC(=O)c1cc2c(=O)n3ccccc3nc2n(Cc2ccco2)c1=NC(=O)c1ccc(F)cc1,1.02% (inactive),
CC(C(=O)Nc1ccc(O)c(C(=O)O)c1)N1C(=O)/C(=C/c2cccs2)SC1=S (stereo unspecified),,79.4 µM (active)
CCN1CCN(c2cc(C)c3cc(NC(=O)c4cc(Cl)ccc4OC)ccc3n2)CC1,2.16% (inactive),
CCOc1ccccc1NC(=O)COc1ccc(S(=O)(=O)N2CCCC2)cc1,-8.27% (inactive),
COc1cc(NS(=O)(=O)c2ccc3c(c2)OCC(C(=O)N2CCCC2)O3)cc(OC)c1 (stereo unspecified),-17.2% (inactive),
Cc1ccccc1S(=O)(=O)N1[C@@H](c2cccc(Cl)c2)C(C(=O)O)=CC[C@H]1c1ccc(Cl)cc1,,89.1 µM (active)
O=[N+]([O-])c1ccc(C=Nc2ccc(Cl)cc2Cl)s1,,89.1 µM (active)
C[C@H](CO)N1C[C@H](C)[C@H](CN(C)C(=O)Nc2ccc(C(F)(F)F)cc2)Oc2c(NC(=O)c3ccncc3)cccc2C1=O,,89.1 µM (active)
NC(=O)C1CCN(C(=O)c2cccc(NC(=O)c3nsc4ccccc34)c2)CC1,-11% (inactive),
COCCN(Cc1ccco1)C(=O)Cn1ncc2c([nH]c3ccccc32)c1=O,-3.2% (inactive),
O=C(Cc1ccc(S(=O)(=O)N2CCCC2)s1)NC1CCCCCC1,,14.1 µM (active)
CCOC(=O)c1ccc(CN(Cc2ccccc2)S(=O)(=O)c2ccc(Cl)cc2)cc1,-2.81% (inactive),
CCOC(=O)C1CCCN(C(=O)c2ccc(CS(=O)(=O)c3ccc(Br)cc3)o2)C1 (stereo unspecified),-7.23% (inactive),
CC(=O)c1ccc(NC(=O)CCc2nnc3ccc(NCc4ccco4)nn23)cc1,-3.8% (inactive),
Cc1ccccc1-c1nc2scc(CCNC(=O)C(=O)Nc3ccc(F)cc3F)n2n1,-18.1% (inactive),
CC1(OC(=O)C2CCCC2)C(=O)C=C2C=C(c3ccc(C#N)cc3)OC=C2C1=O (stereo unspecified),,20 µM (active)
O=C(CN1CCSc2ccccc21)N1CCN(c2ccccc2)CC1,-9.53% (inactive),
